Results reported in PubChem BioAssay (EPA / NIEHS).
Activity calls are given as the source filed them. Rule for the calls: active = hit-call score of the fitted dose curve at least 0.9, where 1 is the maximum; inactive = score below 0.9.

Legend:
Details in all cases: mRNA level, 48 h; actives raise or lower the signal
[1] = read-out: ABC Transporter (ABCB11), ABCB11 (gene 8647); test: LTEA_HepaRG_ABCB11: Life Technologies and Expression Analysis (LTEA) Assay for ABC Transporter (ABCB11) using HepaRG (AID 2283463)
Outline: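 HepaRG, 48 h exposure, 8-pt half-log CRC top 100 uM, 0.5% DMSO vehicle, duplicates. Readout: TaqMan qRT-PCR of ABCB11 mRNA, housekeeping-normalized (ACTB/GAPDH/POLR2A). Bidirectional fit vs DMSO baseline.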

[2] = read-out: ABC Transporter (ABCC2), ABCC2 (gene 1244); test: LTEA_HepaRG_ABCC2: Life Technologies and Expression Analysis (LTEA) Assay for ABC Transporter (ABCC2) using HepaRG (AID 2283464)
Outline: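 Gene expression of ABCC2 was determined by qRT-PCR in HepaRG cells exposed 48 h to chemicals (highest 100 uM, half-log dilutions). Activity was fitted in both directions relative to 0.5% DMSO vehicle.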

[3] = read-out: Broad substrate specificity ATP-binding cassette transporter ABCG2 (Homo sapiens) (UniProt Q9UNQ0); test: LTEA_HepaRG_ABCG2: Life Technologies and Expression Analysis (LTEA) Assay for ABC Transporter (ABCG2) using HepaRG (AID 2283465)
Outline: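 HepaRG, 48 h exposure, 8-pt half-log series from 100 uM, 0.5% DMSO vehicle, duplicates. Readout: ABCG2 transcript by qRT-PCR (Fluidigm array), housekeeping-normalized; bidirectional curve fit relative to DMSO baseline.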

[4] = read-out: ATP-citrate lyase (ACLY), ACLY (gene 47); test: LTEA_HepaRG_ACLY: Life Technologies and Expression Analysis (LTEA) Assay for ATP-citrate lyase (ACLY) using HepaRG (AID 2283466)
Outline: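 qRT-PCR readout of ACLY transcript after 48 h chemical treatment of HepaRG cells; expression normalized to three housekeeping genes. Eight-point half-log series, highest 100 uM, 0.5% DMSO vehicle. Gain or loss fitted against DMSO baseline.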

[5] = read-out: Peroxisomal acyl-coenzyme A oxidase 1 (ACOX1) gene, ACOX1 (gene 51); test: LTEA_HepaRG_ACOX1: Life Technologies and Expression Analysis (LTEA) Assay for Peroxisomal acyl-coenzyme A oxidase 1 (ACOX1) gene using HepaRG (AID 2283467)
Outline: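 HepaRG, 48 h chemical exposure, 8-pt half-log series from 100 uM top, 0.5% DMSO vehicle, duplicates. Readout: ACOX1 mRNA by Fluidigm qRT-PCR, housekeeping-normalized; bidirectional fit vs DMSO baseline.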

[6] = read-out: Alkaline Phosphatase, Placental (ALPP) gene, ALPP (gene 250); test: LTEA_HepaRG_ALPP: Life Technologies and Expression Analysis (LTEA) Assay for Alkaline Phosphatase, Placental (ALPP) gene using HepaRG (AID 2283468);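 for AC50: differentiated human HepaRG liver cells in serum-free induction medium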
Outline: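 Expression of ALPP was quantified by qRT-PCR against three housekeeping genes in human HepaRG cultures treated for 48 h with an eight-point concentration series up to 100 uM. Activity in either direction was fitted relative to 0.5% DMSO.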

[7] = read-out: Bcl-2 (BAD) gene, BAD (gene 572); test: LTEA_HepaRG_BAD: Life Technologies and Expression Analysis (LTEA) Assay for Bcl-2 (BAD) gene using HepaRG (AID 2283469)
Outline: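 HepaRG, 48 h exposure, 8-pt half-log curve from 100 uM in 0.5% DMSO, duplicates. Readout: TaqMan qRT-PCR for BAD mRNA, housekeeping-normalised (ACTB/GAPDH/POLR2A); gain or loss fitted against DMSO baseline.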

[8] = read-out: Bcl-2 (BAX) gene, BAX (gene 581); test: LTEA_HepaRG_BAX: Life Technologies and Expression Analysis (LTEA) Assay for Bcl-2 (BAX) gene using HepaRG (AID 2283470)
Outline: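 qRT-PCR read-out of BAX mRNA, normalized to three housekeeping genes, after 48 h chemical exposure of human HepaRG cells in serum-free induction medium; eight-point half-log series, top 100 uM, 0.5% DMSO vehicle; bidirectional fit versus DMSO.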

[9] = read-out: adenosine kinase (ADK) gene, ADK (gene 132); test: LTEA_HepaRG_ADK: Life Technologies and Expression Analysis (LTEA) Assay for adenosine kinase (ADK) gene using HepaRG (AID 2283471)
Outline: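 Read-out is ADK transcript level measured by qRT-PCR and normalised to three housekeeping genes. Cells are human HepaRG, dosed for 48 h at up to 100 uM in 0.5% DMSO. Gain or loss of signal is fitted against DMSO controls.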

[10] = read-out: Alpha-fetoprotein (AFP) gene, AFP (gene 174); test: LTEA_HepaRG_AFP: Life Technologies and Expression Analysis (LTEA) Assay for Alpha-fetoprotein (AFP) gene using HepaRG (AID 2283472)
Outline: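 qRT-PCR (Fluidigm TaqMan) readout of AFP transcript, normalized to three housekeeping genes, fitted bidirectionally against 0.5% DMSO baseline. HepaRG cells received chemicals for 48 h in serum-free induction medium, top concentration 100 uM, half-log steps.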

[11] = read-out: Apolipoprotein A-V (APOA5) gene, APOA5 (gene 116519); test: LTEA_HepaRG_APOA5: Life Technologies and Expression Analysis (LTEA) Assay for Apolipoprotein A-V (APOA5) gene using HepaRG (AID 2283474)
Outline: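 Human liver HepaRG cells are treated 48 h with test chemicals (100 uM top, half-log dilutions, 0.5% DMSO). APOA5 mRNA induction or loss is measured by qRT-PCR relative to vehicle.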

[12] = read-out: Apoptosis regulator Bcl-2 (Homo sapiens) (UniProt P10415); test: LTEA_HepaRG_BCL2: Life Technologies and Expression Analysis (LTEA) Assay for Bcl-2 gene using HepaRG (AID 2283475)
Outline: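 qRT-PCR read-out (Fluidigm TaqMan) of BCL2 transcript, normalised to three housekeeping genes, after 48 h chemical exposure of HepaRG cells; 8-point half-log series, top 100 uM, 0.5% DMSO vehicle. Gain or loss of signal fitted relative to DMSO baseline.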

[13] = read-out: Bcl-2 (BID) gene, BID (gene 637); test: LTEA_HepaRG_BID: Life Technologies and Expression Analysis (LTEA) Assay for Bcl-2 (BID) gene using HepaRG (AID 2283476)
Outline: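 HepaRG, 48 h exposure, 8-pt half-log series, top 100 uM, 0.5% DMSO vehicle, duplicates. Readout: BID mRNA by TaqMan qRT-PCR; housekeeping-normalized; bidirectional curve fit vs DMSO baseline.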

Caspase-3 (Homo sapiens) = Caspase-3 (Homo sapiens) (UniProt P42574); test: LTEA_HepaRG_CASP3: Life Technologies and Expression Analysis (LTEA) Assay for cysteine-aspartic acid protease (CASP3) using HepaRG (AID 2283477)
Outline: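 In HepaRG liver cells dosed for 48 h at up to 100 uM (eight-point, duplicate), CASP3 expression changes are scored by qRT-PCR. Activity is fitted in both directions with 0.5% DMSO as baseline.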

[14] = read-out: Cytochrome P450 (CYP24A1), CYP24A1 (gene 1591); test: LTEA_HepaRG_CYP24A1: Life Technologies and Expression Analysis (LTEA) Assay for Cytochrome P450 (CYP24A1) using HepaRG (AID 2283478)
Outline: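 Human liver HepaRG cultures receive each chemical for 48 h across an eight-point half-log series topping at 100 uM in 0.5% DMSO. Induction or suppression of CYP24A1 mRNA is scored relative to vehicle after housekeeping-gene normalization.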

[15] = read-out: cysteine-aspartic acid protease (CASP8), CASP8 (gene 841); test: LTEA_HepaRG_CASP8: Life Technologies and Expression Analysis (LTEA) Assay for cysteine-aspartic acid protease (CASP8) using HepaRG (AID 2283480)
Outline: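 qRT-PCR readout of CASP8 mRNA, normalized to three housekeeping genes, after 48 h chemical exposure of HepaRG cells; 8-point half-log series, top 100 uM, 0.5% DMSO vehicle. Bidirectional curve fitting against DMSO baseline.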

[16] = read-out: Cytochrome P450 2C19 (Homo sapiens) (UniProt P33261); test: LTEA_HepaRG_CYP2C19: Life Technologies and Expression Analysis (LTEA) Assay for CYP2C19 using HepaRG (AID 2283482)
Outline: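 Human HepaRG liver cells received test chemicals for 48 h (highest 100 uM, half-log dilutions in 0.5% DMSO). CYP2C19 mRNA induction or loss is read by multiplexed qRT-PCR and fitted in both directions versus vehicle.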

BCL2L11 (gene 10018) = test: LTEA_HepaRG_BCL2L11: Life Technologies and Expression Analysis (LTEA) Assay for Bcl-2 (BCL2L11) gene using HepaRG (AID 2283473)
Outline: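 Cells were plated, cultured 48 h, switched to serum-free induction medium, then dosed in duplicate for 48 h at eight half-log concentrations up to 100 uM. Lysates underwent RNA isolation and TaqMan qRT-PCR; gain or loss versus DMSO was fitted.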

[17] = read-out: Cytochrome P450 (CYP2B6), CYP2B6 (gene 1555); test: LTEA_HepaRG_CYP2B6: Life Technologies and Expression Analysis (LTEA) Assay for Cytochrome P450 (CYP2B6) using HepaRG (AID 2283481)
Outline: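 Using 48 h treatment of HepaRG cells in serum-free induction medium, concentrations spanned half-log steps from 100 uM in 0.5% DMSO vehicle. CYP2B6 mRNA induction or loss is scored by qRT-PCR against DMSO.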

[18] = read-out: Cytochrome P450 (CYP1A2), CYP1A2 (gene 1544); test: LTEA_HepaRG_CYP1A2: Life Technologies and Expression Analysis (LTEA) Assay for Cytochrome P450 (CYP1A2) using HepaRG (AID 2283479)
Outline: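 Assesses CYP1A2 mRNA in human HepaRG liver cells after 48 h chemical exposure at up to 100 uM. Values come from qRT-PCR with bidirectional curve fitting relative to DMSO.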

Measured: AC50

Chain of Caspase-3 (Homo sapiens) (P42574 whole entry, looked up): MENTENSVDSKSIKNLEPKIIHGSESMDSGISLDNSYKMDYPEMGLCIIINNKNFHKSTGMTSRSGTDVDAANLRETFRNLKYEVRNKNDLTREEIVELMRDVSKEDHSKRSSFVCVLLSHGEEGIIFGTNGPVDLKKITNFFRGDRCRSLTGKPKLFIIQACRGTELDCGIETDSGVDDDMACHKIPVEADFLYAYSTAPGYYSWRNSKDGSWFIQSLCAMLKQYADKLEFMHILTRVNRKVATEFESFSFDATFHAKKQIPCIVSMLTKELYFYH
Chain of Apoptosis regulator Bcl-2 (Homo sapiens) (P10415 whole entry, looked up): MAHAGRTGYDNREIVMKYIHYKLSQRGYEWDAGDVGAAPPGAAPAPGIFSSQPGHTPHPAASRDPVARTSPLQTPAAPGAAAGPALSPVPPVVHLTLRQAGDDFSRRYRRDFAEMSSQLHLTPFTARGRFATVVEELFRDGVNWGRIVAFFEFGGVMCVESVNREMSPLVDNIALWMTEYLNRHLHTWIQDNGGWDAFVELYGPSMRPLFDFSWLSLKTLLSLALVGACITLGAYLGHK
Chain of Broad substrate specificity ATP-binding cassette transporter ABCG2 (Homo sapiens) (Q9UNQ0 whole entry, looked up): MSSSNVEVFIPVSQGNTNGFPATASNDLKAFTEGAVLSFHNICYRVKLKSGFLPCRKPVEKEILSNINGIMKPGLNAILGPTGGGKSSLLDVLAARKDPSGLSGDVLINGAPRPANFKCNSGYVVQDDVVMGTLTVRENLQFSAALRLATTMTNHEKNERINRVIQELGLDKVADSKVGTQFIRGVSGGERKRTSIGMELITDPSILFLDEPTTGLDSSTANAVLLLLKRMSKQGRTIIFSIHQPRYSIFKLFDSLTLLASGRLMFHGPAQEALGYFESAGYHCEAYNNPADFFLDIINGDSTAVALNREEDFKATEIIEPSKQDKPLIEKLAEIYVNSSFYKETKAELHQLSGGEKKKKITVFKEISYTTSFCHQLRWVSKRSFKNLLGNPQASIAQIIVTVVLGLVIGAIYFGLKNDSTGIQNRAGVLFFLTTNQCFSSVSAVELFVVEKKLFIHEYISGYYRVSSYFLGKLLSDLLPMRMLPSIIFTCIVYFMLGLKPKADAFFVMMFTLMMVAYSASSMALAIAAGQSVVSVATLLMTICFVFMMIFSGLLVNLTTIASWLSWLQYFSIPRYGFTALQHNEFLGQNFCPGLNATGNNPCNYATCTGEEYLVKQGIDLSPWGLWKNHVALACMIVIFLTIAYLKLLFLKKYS
Chain of Cytochrome P450 2C19 (Homo sapiens) (P33261 whole entry, looked up): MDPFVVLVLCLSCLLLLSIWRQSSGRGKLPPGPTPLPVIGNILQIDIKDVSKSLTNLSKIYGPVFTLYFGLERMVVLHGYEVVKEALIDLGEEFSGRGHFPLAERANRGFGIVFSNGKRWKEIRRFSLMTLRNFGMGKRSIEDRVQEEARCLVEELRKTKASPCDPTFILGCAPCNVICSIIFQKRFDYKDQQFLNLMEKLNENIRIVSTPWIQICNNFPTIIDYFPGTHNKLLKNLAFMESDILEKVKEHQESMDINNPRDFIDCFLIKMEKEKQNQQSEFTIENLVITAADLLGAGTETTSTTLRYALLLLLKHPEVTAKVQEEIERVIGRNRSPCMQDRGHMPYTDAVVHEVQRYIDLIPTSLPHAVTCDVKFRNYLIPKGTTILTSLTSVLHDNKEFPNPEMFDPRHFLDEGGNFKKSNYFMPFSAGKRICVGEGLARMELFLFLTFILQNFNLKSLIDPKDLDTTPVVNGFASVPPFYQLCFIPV

CCCCOC(=O)CCCCC(=O)OCCCC
not listed: BCL2L11 (gene 10018) | [17] | [18]
inactive: all other assays above

COC(=O)CCC(=O)OC
not listed: BCL2L11 (gene 10018) | [17] | [18]
inactive: all other assays above

Cc1cc(SC2=C(O)C[C@@](CCc3ccc(N)cc3)(C(C)C)OC2=O)c(C(C)(C)C)cc1CO
active: [1] 50 µM | [2] 2.16 µM | [17] 2.89 µM | [16] 0.972 µM
not listed: [10] | [11] | [18]
inactive: all other assays above

CN(C)C(=O)NC1(c2ccccc2)CCN(CC[C@@]2(c3ccc(F)c(F)c3)CN(C(=O)c3ccccc3)CCO2)CC1
active: [1] 1.96 µM | [2] 3.81 µM | [4] 47 µM | [16] 2.65 µM
not listed: [10] | [11] | BCL2L11 (gene 10018) | [18]
inactive: all other assays above

Nc1nc(Cl)nc2c1ncn2[C@H]1C[C@H](O)[C@@H](CO)O1
active: [1] 0.593 µM | [2] 1.12 µM | [5] 4.13 µM | [8] 415 nM | [9] 1.05 µM | [11] 1.12 µM | [18] 0.715 µM | [16] 2.05 µM
not listed: [10] | BCL2L11 (gene 10018) | [17]
inactive: all other assays above

NCCOCCOCCN
active: [3] 12.1 µM
not listed: [10] | [11] | [18]
inactive: all other assays above

O=C1c2c(O)cccc2Cc2cccc(O)c21
active: [18] 18.2 µM
not listed: [10] | [11] | BCL2L11 (gene 10018)
inactive: all other assays above

CCCCCCCCCCCCCCCCO
active: [17] 13.1 µM
not listed: [10] | BCL2L11 (gene 10018) | [18]
inactive: all other assays above

CCCCC(CC)COP(=O)(OCC(CC)CCCC)OCC(CC)CCCC (stereo not drawn)
active: [18] 24.6 µM | [17] 8.38 µM | [16] 7.79 µM
not listed: [10] | [11]
inactive: all other assays above

OCC(O)CO
not listed: [10] | BCL2L11 (gene 10018) | [17] | [18]
inactive: all other assays above

CC(N)=O
active: [13] 321 nM
not listed: [10] | [11] | [17]
inactive: all other assays above

O=C(O)CC(O)(CC(=O)O)C(=O)O
not listed: [2] | [10] | BCL2L11 (gene 10018)
inactive: all other assays above

CN(C)CCCN1c2ccccc2Sc2ccc(Cl)cc21
active: [1] 24.7 µM | [2] 89.6 µM | [6] 11.8 µM | [9] 90.5 µM | [11] 85.8 µM | [18] 19.4 µM | [15] 94.5 µM
not listed: [5] | [10] | [16] | BCL2L11 (gene 10018) | [17]
inactive: all other assays above

CC1(C)C(=O)NC(=O)N1CO
not listed: [10] | BCL2L11 (gene 10018) | [17]
inactive: all other assays above

NC1CCCCC1
not listed: [10] | [11] | [18]
inactive: all other assays above

C/C=C/c1ccc(OC)cc1
not listed: [10] | [11] | BCL2L11 (gene 10018) | [17]
inactive: all other assays above
